The values that follow come from publication PMC12820563, “FoxP3 forms a head-to-head dimer in vivo and stabilizes its multimerization on adjacent microsatellites”.

Over roughly 16,000 sequences, “rpm ratio (pull-down/input)” has its median near 0.94; the highest 2% begin near 1.7. For the sample, the highest values were picked, then their nearest neighbours and some sequences at random.

In the assay the target is T1, MBP-FoxP1dN (Mus musculus, UniProt P58462 326-579).
T1 sequence: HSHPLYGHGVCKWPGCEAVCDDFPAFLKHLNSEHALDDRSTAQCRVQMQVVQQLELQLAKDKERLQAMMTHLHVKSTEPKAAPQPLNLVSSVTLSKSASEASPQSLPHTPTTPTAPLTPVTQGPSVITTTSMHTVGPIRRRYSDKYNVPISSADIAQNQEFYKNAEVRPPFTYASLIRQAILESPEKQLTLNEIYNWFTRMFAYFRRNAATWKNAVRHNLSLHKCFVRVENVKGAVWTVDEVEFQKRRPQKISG
Put plainly: PD-seq (MBP pull-down with sequencing); 20 mM Tris-HCl pH 7.5, 100 mM NaCl, 1.5 mM MgCl2, 0.4 uM protein, 0.1 uM dsDNA library, 30 min, room temperature, amylose pull-down; high values mean tight binding. To be noted: protein: recombinant; tags: His6-MBP; chain copies: 2; dsDNA, one strand shown. The method, boiled down:
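Binding is the reads-per-million enrichment of pull-down relative to input, pooled across replicates. For this, 0.4 µM His6-MBP-tagged mouse FoxP3 or FoxP1 fragment lacking the N-terminus, made in E. coli, was incubated with 0.1 µM Klenow-filled double-stranded degenerate DNA library for 30 min at room temperature in Tris pH 7.5 buffer with NaCl and MgCl2. Complexes bound to amylose resin were washed three times before proteinase K released the DNA for PCR barcoding and Illumina sequencing.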
For “GATGATTGTTCTCCCAGCTGATGAATTGACATTATCGAGTAAACAAATTTTCCTAATCTTTCTGTTCAAGCGCCATCTAC”, the binding signal was 1.5 RPM ratio (pull-down/input). To “GATGATTGTTCTCCCAGCTGATGAATTCAGACGTTCGAGTAAACAAATTTTCCTAATCTTTCTGTTCAAGCGCCATCTAC” belongs 0.787 RPM ratio (pull-down/input); to “GATGATTGTTCTCCCAGCTGATGAATTTGATGTTTCGAGTAAACAAATTTTCCTAATCTTTCTGTTCAAGCGCCATCTAC”, 1.16 RPM ratio (pull-down/input). In the case of “GATGATTGTTCTCCCAGCTGATGAATTTTGATTATCGAGTAAACAAATTTTCCTAATCTTTCTGTTCAAGCGCCATCTAC”, the binding signal was 1.79 RPM ratio (pull-down/input). As to “GATGATTGTTCTCCCAGCTGATGAATTAGACCTTTCGAGTAAACAAATTTTCCTAATCTTTCTGTTCAAGCGCCATCTAC”, the binding signal is 0.881 RPM ratio (pull-down/input). As for “GATGATTGTTCTCCCAGCTGATGAATTGAATTGTTCGAGTAAACAAATTTTCCTAATCTTTCTGTTCAAGCGCCATCTAC”, the binding signal was 0.984 RPM ratio (pull-down/input). Regarding “GATGATTGTTCTCCCAGCTGATGAATTGTTTAGATCGAGTAAACAAATTTTCCTAATCTTTCTGTTCAAGCGCCATCTAC”, the binding signal is 2.19 RPM ratio (pull-down/input).

“GATGATTGTTCTCCCAGCTGATGAATTGAAATTATCGAGTAAACAAATTTTCCTAATCTTTCTGTTCAAGCGCCATCTAC”: the binding signal was 1.01 RPM ratio (pull-down/input).

On to “GATGATTGTTCTCCCAGCTGATGAATTCTTGTTATCGAGTAAACAAATTTTCCTAATCTTTCTGTTCAAGCGCCATCTAC”, for which the binding signal is 2.09 RPM ratio (pull-down/input). Then “GATGATTGTTCTCCCAGCTGATGAATTATGTATATCGAGTAAACAAATTTTCCTAATCTTTCTGTTCAAGCGCCATCTAC”, with 1.79 RPM ratio (pull-down/input); and “GATGATTGTTCTCCCAGCTGATGAATTCACCTACTCGAGTAAACAAATTTTCCTAATCTTTCTGTTCAAGCGCCATCTAC”, with 0.921 RPM ratio (pull-down/input). Take “GATGATTGTTCTCCCAGCTGATGAATTGTAATTGTCGAGTAAACAAATTTTCCTAATCTTTCTGTTCAAGCGCCATCTAC”: the binding signal is 1.39 RPM ratio (pull-down/input). As for “GATGATTGTTCTCCCAGCTGATGAATTACACAGATCGAGTAAACAAATTTTCCTAATCTTTCTGTTCAAGCGCCATCTAC”, the binding signal is 1.18 RPM ratio (pull-down/input). Then “GATGATTGTTCTCCCAGCTGATGAATTTTTTAGCTCGAGTAAACAAATTTTCCTAATCTTTCTGTTCAAGCGCCATCTAC”, with 0.853 RPM ratio (pull-down/input); and “GATGATTGTTCTCCCAGCTGATGAATTATTGACATCGAGTAAACAAATTTTCCTAATCTTTCTGTTCAAGCGCCATCTAC”, with 2 RPM ratio (pull-down/input). As for “GATGATTGTTCTCCCAGCTGATGAATTGAACGTTTCGAGTAAACAAATTTTCCTAATCTTTCTGTTCAAGCGCCATCTAC”, the binding signal is 0.869 RPM ratio (pull-down/input). Then “GATGATTGTTCTCCCAGCTGATGAATTTCTGTCCTCGAGTAAACAAATTTTCCTAATCTTTCTGTTCAAGCGCCATCTAC”, with 0.915 RPM ratio (pull-down/input); and “GATGATTGTTCTCCCAGCTGATGAATTGATTGTATCGAGTAAACAAATTTTCCTAATCTTTCTGTTCAAGCGCCATCTAC”, with 1.54 RPM ratio (pull-down/input); and “GATGATTGTTCTCCCAGCTGATGAATTAGTGTGTTCGAGTAAACAAATTTTCCTAATCTTTCTGTTCAAGCGCCATCTAC”, with 1.35 RPM ratio (pull-down/input). “GATGATTGTTCTCCCAGCTGATGAATTGCAGATGTCGAGTAAACAAATTTTCCTAATCTTTCTGTTCAAGCGCCATCTAC”: the binding signal is 1.27 RPM ratio (pull-down/input). On to “GATGATTGTTCTCCCAGCTGATGAATTGTTTCTGTCGAGTAAACAAATTTTCCTAATCTTTCTGTTCAAGCGCCATCTAC”, for which the binding signal was 1.25 RPM ratio (pull-down/input). Turning to “GATGATTGTTCTCCCAGCTGATGAATTCAACTCGTCGAGTAAACAAATTTTCCTAATCTTTCTGTTCAAGCGCCATCTAC”, the binding signal is 0.869 RPM ratio (pull-down/input). Consider “GATGATTGTTCTCCCAGCTGATGAATTGTTATTATCGAGTAAACAAATTTTCCTAATCTTTCTGTTCAAGCGCCATCTAC”, for which the binding signal was 3.14 RPM ratio (pull-down/input). Turning to “GATGATTGTTCTCCCAGCTGATGAATTTGTGTTCTCGAGTAAACAAATTTTCCTAATCTTTCTGTTCAAGCGCCATCTAC”, the binding signal was 1.48 RPM ratio (pull-down/input). On to “GATGATTGTTCTCCCAGCTGATGAATTTATTTCTTCGAGTAAACAAATTTTCCTAATCTTTCTGTTCAAGCGCCATCTAC”, for which the binding signal is 1.29 RPM ratio (pull-down/input).

As for “GATGATTGTTCTCCCAGCTGATGAATTGCTTCGCTCGAGTAAACAAATTTTCCTAATCTTTCTGTTCAAGCGCCATCTAC”, the binding signal is 0.992 RPM ratio (pull-down/input). Then “GATGATTGTTCTCCCAGCTGATGAATTGTGTTTGTCGAGTAAACAAATTTTCCTAATCTTTCTGTTCAAGCGCCATCTAC”, with 2.8 RPM ratio (pull-down/input).

For “GATGATTGTTCTCCCAGCTGATGAATTGTCACCATCGAGTAAACAAATTTTCCTAATCTTTCTGTTCAAGCGCCATCTAC”, the binding signal was 1.13 RPM ratio (pull-down/input).

With “GATGATTGTTCTCCCAGCTGATGAATTATGTTTATCGAGTAAACAAATTTTCCTAATCTTTCTGTTCAAGCGCCATCTAC”, the binding signal is 2.99 RPM ratio (pull-down/input). On to “GATGATTGTTCTCCCAGCTGATGAATTCTTTACGTCGAGTAAACAAATTTTCCTAATCTTTCTGTTCAAGCGCCATCTAC”, for which the binding signal was 0.992 RPM ratio (pull-down/input). Turning to “GATGATTGTTCTCCCAGCTGATGAATTTCTGTCTTCGAGTAAACAAATTTTCCTAATCTTTCTGTTCAAGCGCCATCTAC”, the binding signal is 0.89 RPM ratio (pull-down/input). For “GATGATTGTTCTCCCAGCTGATGAATTTATGTTGTCGAGTAAACAAATTTTCCTAATCTTTCTGTTCAAGCGCCATCTAC”, the binding signal was 2.86 RPM ratio (pull-down/input).
